From PubChem
Sampled rows, rich in hits. Any-hit rate of the full collection: about 6.5%.
Abs 340nm: compounds absorbing at 340 nm | compound absorbance at 340 nm, fold over control | fold change at 10 µM | 65,000 tested, under 10 active;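 active = at 10 µM dose, initial 340 nm absorbance at least 2 fold that of control wells; inactive = change under 2 fold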;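 also: initial absorbance extrapolated from kinetic A340 decline of NADH oxidation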
Spn PMK inh: blocks S. pneumoniae phosphomevalonate kinase; inhibition, % at 10 µM; AID 539; actives 0.49% (n = 65,000); purified PMK, PK/LDH-coupled NADH absorbance 340 nm;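 active = top-ranked compounds by inhibition in the single 10 µM screen, taking a fixed number of the strongest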;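 also: 0% = full reaction with DMSO carrier and 100% = background rate without enzyme reaction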
DPM-DC inhibit: inhibitors of Streptococcus pneumoniae diphosphomevalonate decarboxylase; purified DPM-DC, PK/LDH coupled NADH fluorescence; calls only at 10 µM; actives 0.49% (n = 65,000); AID 556;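 active = the 320 compounds with the highest percent inhibition in the single-dose primary screen, excluding strongly autofluorescent ones, cut at about 32% in these data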;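 also: kinetic rate of NADH fluorescence loss reporting ADP formed by the decarboxylase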
MK inhibit: blocks S. pneumoniae mevalonate kinase; purified MK, PK/LDH-coupled NADH absorbance 340 nm; inhibition, % at 10 µM; actives 0.48% (n = 65,000);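 active = ranked among the strongest by inhibition in the single 10 µM screen, a fixed top-ranked set picked for dose follow-up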
NADH enzymes: inhibition of NAD/NADH coupling enzymes, library profiling. coupled PK/LDH NADH assays, four targets. IC50, µM (series often up to 10 µM), for inactives: at the highest dose inhibition. actives 0.02% (n = 65,000);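 active = single-dose screening hits from any of four coupled enzyme assays that gave an IC50 when retested across doses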;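 also: the DPM-DC format reads NADH fluorescence rather than 340 nm absorbance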
Fluor 339 460: intrinsic fluorescence of library compounds, ex339/em460 – biochemical, MLSMR library, data from DPM-DC assay, artefact control, profiling panel | compound autofluorescence, ex339/em460 nm, NADH buffer; hits give high values; 1 = no-compound wells, NADH background | fluorescence fold increase at 10 µM | actives 5.5% (n = 65,000);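 active = at 10 µM, mean starting fluorescence two-fold or more over control wells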;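 also: signal is the first read of a kinetic run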
The depositor's hits bear a star; i = inactive; . = no result given; + = active, no number.

SMILES	Abs 340nm	Spn PMK inh	DPM-DC inhibit	MK inhibit	NADH enzymes	Fluor 339 460
CCOC(=O)c1ccc(NC(=O)N2CCN(Cc3cccc(F)c3)CC2)cc1	1	7.0	i	2.0	2.0%	1
O=C(NCC1CCCO1)c1cc(-c2ccco2)nc2ccccc12 (stereo not given)	1.17	9.0	.	8.0	9.0%	4.95*
COCCNC(=O)CSc1nc2ccc(N3CCOCC3)cc2c(=O)n1CCc1ccccc1	1.04	7.0	.	10.0	9.0%	4.1*
Cc1cccc(N2CCN(C(=O)Cn3sc4nc(C)cc(C)c4c3=O)CC2C)c1 (stereo not given)	1.07	0.0	i	14.0	9.0%	1.2
NC1C2CN(c3nc4c(cc3F)c(=O)c(C(=O)O)cn4-c3ccc(F)cc3F)CC12 (stereo not given)	1.16	4.0	i	5.0	10.0%	2.11*
COC(=O)c1ccsc1NC(=O)CN1C(=O)CCC1=O	0.99	3.0	i	9.0	1.0%	1.01
O=C1CCCc2c1[nH]c1ccc(CN3CCCCC3)cc21	1.13	0.0	.	6.0	3.0%	2.1*
Cc1cc(N2CCN(C(=O)c3ccco3)CC2)n2ncc(-c3ccccc3)c2n1	1.08	10.0	i	0.0	4.0%	1.42
CCCCOC(=O)Nc1cc(C(=O)OC)ccc1C(=O)OC	1.06	11.0	i	7.0	11.0%	1.55
Cc1nc2cccc(C(=O)NCc3ccccc3)c2o1	1.02	9.0	i	7.0	5.0%	1.18
CC(C)CCn1nnnc1C(c1ccc(F)cc1)N1CCN(C(=O)c2ccco2)CC1 (stereo not given)	1.01	26.0*	i	0.0	9.0%	1.05
COc1nc(N2CCOCC2)nc(-n2cccc2)n1	1	4.0	i	0.0	2.0%	0.98
Cc1ccc(CNC(=O)c2cc3c(=O)n4ccccc4nc3n(CC3CCCO3)c2=N)cc1 (stereo not given)	1.03	8.0	.	1.0	5.0%	2.35*
COc1ccccc1C1C(C(=O)c2cc3ccccc3o2)=C(O)C(=O)N1CCN1CCOCC1 (stereo not given)	1.08	6.0	i	12.0	6.0%	1.14
COc1nc(-c2ccccc2)ccc1-c1noc(-c2ccccc2F)n1	1.05	8.0	.	4.0	6.0%	3.9*
COc1ccccc1C(=O)NCCc1nc2ccccc2n1C	1.01	0.0	i	+	9.0%	1.01
CCCc1cc(=O)oc2cc(Oc3ncccn3)ccc12	1.05	18.0	i	7.0	16.0%	3.39*
O=C(c1cc(-c2ccccc2)nc2ccccc12)N1CCOCC1	1.04	6.0	i	2.0	3.0%	1.12
CC(NC(=O)c1cccc(F)c1)C(c1cccs1)N1CCN(C)CC1 (stereo not given)	1.04	19.0	i	0.0	6.0%	1.1
CCn1c(=O)c2cc(C(=O)NCCN3CCOCC3)sc2c2ccccc21	1.14	3.0	.	3.0	3.0%	2.12*
CCCCN(C)CCn1c(=S)[nH]c2ccc(N3CCOCC3)cc2c1=O	1.09	11.0	i	8.0	11.0%	2.52*
Cc1nc2cc(-c3cccc(F)c3)nn2c(N2CCOCC2)c1C	1.04	23.0	i	0.0	9.0%	1.28
COc1cccc(Oc2c(C)oc3c(CN4CCOCC4)c(O)ccc3c2=O)c1	1.06	13.0	.	8.0	11.0%	3.83*
N#Cc1c(C(F)(F)F)cc(-c2ccco2)nc1SCc1ccncc1	1.07	7.0	+	8.0	18.0%	2.57*
CCOC(=O)N1CCN(c2c(-c3ccccc3)c3cc(Cl)ccc3[nH]c2=O)CC1	1.1	1.0	i	3.0	6.0%	2.48*
SMILES	Abs 340nm	Spn PMK inh	DPM-DC inhibit	MK inhibit	NADH enzymes	Fluor 339 460
O=c1c2ccccc2cnn1-c1nc2ccccc2s1	0.99	13.0	.	0.0	3.0%	2.95*
COc1ccc(CCNC2CCN(C)CC2)cc1OC	1.03	10.0	i	1.0	4.0%	1.13
COc1ccc(CNc2oc(COc3ccccc3)nc2C#N)cc1	1.04	16.0	i	5.0	7.0%	0.96
CCOC(=O)CSC1=NC(=O)CS1	1	10.0	i	1.0	4.0%	1.24
CCN(CC)c1nc(N)c2c(N)nc3c(c2c1C#N)CC(c1ccccc1)O3 (stereo not given)	1.08	14.0	.	6.0	10.0%	2.1*
O=C(Cn1ccc2ccccc2c1=O)NCCC(=O)NC1CCN(Cc2ccccc2)CC1	1.03	17.0	i	0.0	3.0%	1.14
CCC(c1nnnn1Cc1ccc(F)cc1)N(CCCO)Cc1cc2cc3c(cc2[nH]c1=O)OCO3 (stereo not given)	1.14	8.0	i	1.0	5.0%	2.25*
CCOC(=O)c1cnc(C(C)(C)C)[nH]c1=O	1.01	0.0	i	1.0	1.0%	1.04
CC(=O)Nc1ccc(CN2CCN(c3cccc(C(F)(F)F)c3)CC2)cc1	1.07	3.0	i	43.0*	15.0%	1.05
CCOc1ccc2[nH]c(=O)c(CN(CCN3CCOCC3)Cc3nnnn3C(C)(C)CC)cc2c1	1.03	15.0	i	6.0	11.0%	2.61*
CCC(C)NC(=O)CSC1=Nc2ccccc2C2=NC(CC(=O)NCc3ccc(F)cc3)C(=O)N12 (stereo not given)	1.03	8.0	i	17.0	8.0%	2.83*
COc1ccc(CNC(=O)c2cc3c(=O)n4ccccc4nc3n(Cc3cccnc3)c2=N)cc1	1.1	0.0	i	5.0	6.0%	1.91
CN(C)c1nc(-c2ccccc2)c2cnn(Cc3ccccc3)c2n1	1.03	8.0	.	10.0	9.0%	2.14*
CC(C)CC(=O)N1CCN(Cc2cccc(F)c2)CC1	1.07	14.0	i	59.0*	24.0%	1.13
N#C/C(=C(/O)COC(=O)Cc1c[nH]c2ccccc12)c1nc2ccccc2[nH]1	1.05	12.0	i	0.0	5.0%	1.12
O=C(CSc1nnc(COc2ccccc2)n1-c1ccccc1)c1cccs1	1.01	25.0*	i	12.0	12.0%	1.09
COC(=O)c1ccc(C2C(C(C)=O)=C(C)Nc3ncnn32)cc1 (stereo not given)	1.09	2.0	i	2.0	2.0%	1.03
O=S(=O)(Nc1ccc(S(=O)(=O)N2CCCCC2)cc1)c1ccc(Br)s1	1.04	8.0	i	5.0	4.0%	1.15
CCC(C)NCC(=O)Nc1ccc(-c2nc3cc(NC(=O)CNC(C)CC)ccc3o2)cc1 (stereo not given)	1.16	13.0	.	8.0	11.0%	3.72*
COCCN1C=C(C(=O)OC)C(c2ccc(OC)c(OC)c2)C(C(=O)OC)=C1	1.07	14.0	.	8.0	11.0%	2.24*
CSCC[C@@H](C(=O)O)N1Cc2ccccc2C1=O	1.04	5.0	i	35.0	13.0%	1.12
CCCn1c(=NC(=O)c2ccc3c(c2)OCO3)c(C#N)cc2c(=O)n3cccc(C)c3nc21	1.03	13.0	i	7.0	7.0%	1.4
COC(=O)c1sc2ccccc2c1N	1.07	7.0	.	6.0	7.0%	2.12*
COc1ccc2[nH]c(=O)c(CN(Cc3cccs3)Cc3nnnn3C(C)(C)C)cc2c1	1	12.0	i	4.0	6.0%	1.76
COc1ccc(-c2nnn(CC(=O)Nc3sc4c(c3C#N)CCCC4)n2)cc1	1.03	14.0	i	0.0	6.0%	1.03
CSc1ccccc1NC(=O)c1cccnc1	1.02	0.0	i	10.0	5.0%	1.1
